Assay outcomes (PubChem)
HePTP inhibitor = human HePTP phosphatase inhibition. P35236. actives 0.64% (n = 110,000). recombinant HePTP phosphatase activity, OD absorbance. AID 521. inhibition, % at 20 µM; in the data active = inhibition above about 50%; inconclusive = no clear call, values can overlap the other calls;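 also: plate controls were vehicle for no effect and reference inhibitor for full effect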
Target sequence (P35236 whole entry, looked up): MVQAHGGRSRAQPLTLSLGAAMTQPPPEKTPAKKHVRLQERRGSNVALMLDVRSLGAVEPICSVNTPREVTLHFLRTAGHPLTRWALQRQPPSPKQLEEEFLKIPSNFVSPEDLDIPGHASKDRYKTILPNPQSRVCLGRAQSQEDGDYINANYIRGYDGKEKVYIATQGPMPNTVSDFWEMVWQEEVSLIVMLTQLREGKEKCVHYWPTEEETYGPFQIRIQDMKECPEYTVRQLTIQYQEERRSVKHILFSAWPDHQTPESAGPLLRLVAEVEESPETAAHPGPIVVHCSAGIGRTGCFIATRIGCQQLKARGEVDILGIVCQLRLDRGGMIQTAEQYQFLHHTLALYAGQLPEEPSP
Cathepsin G inh = inhibitors of human cathepsin G; actives 0.2% (n = 62,000); inhibition, % at 5 µM (by protocol); purified enzyme, AMC-tetrapeptide fluorescence, pooled mixtures;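 active = inhibition above 20% in each of the two mixture wells holding the compound; inactive = inhibition of 20% or less in either well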;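 also: 0% = enzyme control without mixture and 100% = blank lacking enzyme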
Target sequence (P08311 21-244 limits assumed): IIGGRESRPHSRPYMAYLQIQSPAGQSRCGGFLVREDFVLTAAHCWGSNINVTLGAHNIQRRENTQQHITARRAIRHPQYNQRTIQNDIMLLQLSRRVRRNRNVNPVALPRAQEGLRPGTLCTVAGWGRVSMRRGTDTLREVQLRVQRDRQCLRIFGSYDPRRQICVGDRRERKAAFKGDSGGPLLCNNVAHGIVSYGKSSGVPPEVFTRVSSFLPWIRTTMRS
FXIIa mix inh = blocks human factor XIIa in pooled compound mixtures. inhibition, % at 5 µM. P00748. actives 0.2% (n = 62,000). purified FXIIa, fluorogenic substrate. AID 684;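 also: 0% = enzyme without compound and 100% = no enzyme blank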
C1s inh = human complement C1s inhibition; mean inhibition % of two 10-compound mixtures (hits give high values), % at 5 µM (by protocol); AID 538; purified C1s, fluorogenic AMC substrate, pooled mixtures; actives 0.16% (n = 62,000);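 active = inhibition above 20% in each of the two 10-compound mixture wells holding the compound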;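 also: 0% = enzyme wells lacking compound mixture and 100% = no-enzyme blank wells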
FXIa inh mix = blocks human factor XIa in pooled compound mixtures. actives 0.19% (n = 62,000). P03951. inhibition, % at 5 µM. purified FXIa, fluorogenic substrate. AID 680;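 also: each value is inhibition by a whole ten-compound pool holding the compound; 0% = enzyme with no mixture and 100% = wells lacking enzyme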
BAP1 block = blocks human BAP1 ubiquitin-AMC hydrolysis; Q92560; recombinant BAP1, Ub-AMC hydrolysis fluorescence kinetic; hits give low values; calls only at 20 µM; actives 0.48% (n = 72,000); AID 436;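 active = activity remaining at or below 50% of control, provided the compound also passes the data quality filters; inactive = the rest, including low values that fail the filters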;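 also: 100% = DMSO wells rate and 0% = substrate alone blank rate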
BAP1 inh confirm = BAP1 (human) enzyme inhibition, confirmed; shares compounds with BAP1 block; purified BAP1, Ub-ethyl ester hydrolysis, HPLC; hits give low values; % of control activity, % at 20 µM; actives 8% (n = 310);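 active = percent of control activity at or below 60%; inconclusive = HPLC trace unusable from injection failure or solvent front hiding peaks; inactive = the rest, plus ubiquitin peak ratio over a set limit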
Active calls of the source: *; i = inactive; ? = inconclusive; . = not tested or not shown; + = active, no number. A selection: hits, their analogues and other compounds. The true share with any hit is near 1.1%. Rule as the data show it, unless noted: active = inhibition above about 20% (passing the limit was not always enough); inactive = the rest.

SMILES	HePTP inhibitor	Cathepsin G inh	FXIIa mix inh	C1s inh	FXIa inh mix	BAP1 block	others
CCOc1ccc(-n2nc3ccc(NC(=S)NC(=O)c4ccccc4Cl)cc3n2)cc1	-3	.	.	.	.	.
CCn1c(SCc2nnc(-c3ccccc3)o2)nnc1-c1ccc(S(=O)(=O)N2CCCC2)cc1	6	4	10	6	5	i
CN(C)c1ccc(/C=C2\C(=O)c3cccc([N+](=O)[O-])c3C2=O)cc1	3	.	.	.	.	.
O=C1N/C(=N/N=C/c2ccccc2)SC1Cc1ccc(Cl)cc1Cl (stereo not drawn)	8	.	.	.	.	.
CCOc1cc(OCC)cc(C(=O)Nc2ccc(C(C)CC)cc2)c1 (stereo not drawn)	-6	.	.	.	.	.
CCOC(=O)N1CCN(S(=O)(=O)c2ccc(C(=O)Nc3sc4c(c3C#N)CCC4)cc2)CC1	0	8	5	11	8	+	BAP1 inh confirm=97
FC(F)(F)c1ccc2nnc(-c3cccc(OCc4ccccc4)c3)n2c1	101*	.	.	.	.	.
Cc1ccc(NC(=O)c2cnc3scc(C)n3c2=O)c(C)c1	2	8	1	0	-4	+	BAP1 inh confirm=i
CC(=O)NC1=NC(=O)/C(=C\c2ccc(Br)o2)S1	102*	.	.	.	.	.
CCCC1=NN2C(=N)/C(=C/c3ccc(-c4ccccc4C(=O)OC)o3)C(=O)N=C2S1	2	.	.	.	.	.
CC(C)C1Nc2ccc(S(N)(=O)=O)cc2C2C=CCC21 (stereo not drawn)	-10	-6	-18	-42	8	i
CS(=O)(=O)N(CC(=O)NC1CCCCC1)c1ccc(Oc2ccccc2)cc1	3	.	.	.	.	.
COc1ccc2c(C=Nc3c(C)n(C)n(-c4ccccc4)c3=O)c(O)n(Cc3ccco3)c(=O)c2c1	-3	-4	7	-1	3	+	BAP1 inh confirm=101
N#Cc1cc2c(nc1SCC(=O)Nc1ccc(S(N)(=O)=O)cc1)CCC2	-5	.	.	.	.	.
CCN1C(=O)CC(NCCc2ccc(S(N)(=O)=O)cc2)C1=O (stereo not drawn)	0	.	.	.	.	.
CCCCC(=O)Nc1nnc(Cc2ccc(Cl)cc2Cl)s1	-1	.	.	.	.	.
O=C(O)/C=C/c1ccc(-c2ccc(Cl)c(Cl)c2)o1	9	.	.	.	.	.
CCOc1ccc(C2=C/C(=C/c3ccc(Cl)cc3)C(=O)O2)cc1	-10	.	.	.	.	.
O=C(Nc1nc(-c2cccs2)cs1)c1ccc(S(=O)(=O)N2CCCCC2)cc1	6	8	4	15	8	+	BAP1 inh confirm=89
CCCCn1c2c(c3ccccc31)CCc1nonc1-2	-1	-13	5	-13	-3	+	BAP1 inh confirm=51*
CCOC(=O)Cc1csc(-n2sc3ccccc3c2=O)n1	5	10	31*	-8	-1	+	BAP1 inh confirm=42*
COCC(=O)N(C)C1(c2nnnn2CCOC(=O)Nc2cccc3ccccc23)CCCC1	10	-3	5	-16	22	+	BAP1 inh confirm=134
CCOc1ccccc1Oc1coc2cc(O)ccc2c1=O	-3	-2	-4	-12	4	+	BAP1 inh confirm=132
O=C(Nc1nc(-c2cccs2)cs1)c1cccc(S(=O)(=O)N2CCCCCC2)c1	-6	-18	11	-42	-2	.
CC(=O)Nc1cc(OC(=O)c2ccco2)cc(OC(=O)c2ccco2)c1	-4	-4	9	11	25*	.
SMILES	HePTP inhibitor	Cathepsin G inh	FXIIa mix inh	C1s inh	FXIa inh mix	BAP1 block	others
O=C(Oc1ccc2ccccc2c1)c1ccco1	9	-14	4	-112	-42	i
CC(C)(C)C1(C)OC(O)(C(F)(F)C(F)F)CC1=O (stereo not drawn)	104*	.	.	.	.	.
CC1CCN(S(=O)(=O)c2ccc(NC(=O)Cn3nnc(-c4ccccc4F)n3)cc2)CC1	-11	-12	-3	-8	0	+	BAP1 inh confirm=135
O=C1OC(c2ccc(-c3ccccc3)cc2)c2ccccc21 (stereo not drawn)	105*	.	.	.	.	.
COc1ccc(-n2nc3ccc(NC(=O)/C=C\c4ccccc4)cc3n2)cc1	102*	.	.	.	.	.
Nc1ccc(C(=O)Nc2nc3ccc4ccccc4c3s2)cc1	.	.	.	.	.	i
O=C1/C(=C\c2ccco2)CC2CC1C/C(=C/c1ccco1)C2=O	102*	.	.	.	.	.
CCN(CC)c1ccc(N2C(=O)/C(=C/c3ccc(C(=O)O)cc3)SC2=S)cc1	104*	.	.	.	.	.
CN(C)c1oc(-c2ccc(OCc3ccccc3)cc2)nc1C#N	7	8	6	14	23*	i
COc1cccc(NC(=O)c2ccccc2-c2nc(-c3ccc(Cl)cc3)no2)c1	2	7	-2	4	0	+	BAP1 inh confirm=?
CSc1nnc(-c2sc3cc(Cl)ccc3c2Cl)n1C	7	1	0	-39	11	i
O=C(CCCN1C(=O)/C(=C/c2ccc(F)cc2)SC1=S)Nc1ccc(C(=O)O)cc1	102*	.	.	.	.	.
Cc1sc(NC(=O)CCC2CCCCC2)nc1-c1ccccc1	102*	.	.	.	.	.
COc1cc(-c2nnc3ccc(C(F)(F)F)cn23)ccc1Oc1ccc([N+](=O)[O-])cc1	102*	.	.	.	.	.
Cc1ccc2c(nc3s/c(=C\c4ccc(-c5cccc(C(F)(F)F)c5)o4)c(=O)n32)c1C	3	.	.	.	.	.
COc1ccccc1Oc1coc2cc(O)ccc2c1=O	-1	-4	8	-14	-5	+	BAP1 inh confirm=92
Cc1c(N=Cc2ccco2)c(=O)n(-c2ccccc2)n1C	7	10	7	15	4	i
COC(=O)c1ccc(NC(=O)Cn2nc(C)c3ccccc3c2=O)cc1	69*	.	.	.	.	.
CCOC(=O)C1=C(C)N=c2s/c(=C\c3ccc(C)cc3)c(=O)n2C1c1cccc([N+](=O)[O-])c1 (stereo not drawn)	7	.	.	.	.	.
COc1ccc2nc(NC(=O)CCc3nc(-c4ccccc4F)no3)sc2c1	-3	6	-14	12	3	+	BAP1 inh confirm=40*
O=C(Nc1ccc(Cl)c(Cl)c1)Nc1nnc(Cc2ccc(F)cc2)s1	4	.	.	.	.	.
O=C(CSc1nnc(-c2ccco2)o1)Nc1ccc(F)cc1	-7	.	.	.	.	.
CCCN(c1ccc(C(C)C)cc1)S(=O)(=O)c1c(C)noc1C	11	-1	35*	-1	8	i
COc1ccc(OC)c(/C=C2/C=C(c3ccccc3)OC2=O)c1	6	.	.	.	.	.
COc1cc(C(=O)Nc2ccc([N+](=O)[O-])cc2Cl)cc(OC)c1OC	-1	.	.	.	.	.
